Test results as given in the supplement of paper PMC8975748.
Structures can show the parent of a compound that is named as a salt. ± gives the standard deviation of the averaged measurements.

What was measured:
[1] = test system: Saccharomyces cerevisiae BY4741 SeMeCo community; assay: mean cell size (pixel area) (pixels); higher = larger cells; conditions: 10 µM; 24 h; SM minimal medium
Summary of the method: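 Yeast cells were fixed with paraformaldehyde, imaged by automated confocal microscopy and analysed in Harmony to obtain mean cell pixel area per well. They came from a four-plasmid fluorescent Saccharomyces cerevisiae BY4741 community, each plasmid complementing one auxotrophy and carrying a fluorescent marker. Before imaging, 70 µl of culture at OD600 = 0.3 was incubated for 24 h in SM medium in 384-well plates predosed acoustically with drug (final 10 µM). Values are means of 3 replicates. Same SeMeCo high-content imaging drug screen: Selleck FDA-approved drugs at 10 µM, 24 h in SM medium, 384-well plates, 3 replicates.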

[2] = test system: Saccharomyces cerevisiae BY4741 SeMeCo community; assay: z-score of prototroph abundance vs DMSO median; higher = larger share of this subpopulation than in DMSO controls; conditions: 10 µM; 24 h; SM minimal medium; subpopulation (auxotrophy): Prototroph
Summary of the method: (§1)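 Cells of a Saccharomyces cerevisiae BY4741 community, carrying four plasmids that each restored one auxotrophy and encoded a distinct fluorescent protein, were pre-grown overnight to OD600 1.0 and diluted to 0.3. A 70 µl volume was added to 384-well plates acoustically predosed with library drugs (10 µM final) and grown 24 h in minimal SM medium. After paraformaldehyde fixation, automated confocal microscopy was used, with single-auxotroph fluorescent strains for thresholds and autofluorescence correction. The abundance of each subpopulation was scored as a z-score against the vehicle-well median.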

[3] = test system: Saccharomyces cerevisiae BY4741 SeMeCo community; assay: z-score of subpopulation abundance vs DMSO median, subpopulation auxotrophic for M; higher = larger share of this subpopulation than in DMSO controls; conditions: 10 µM; 24 h; SM minimal medium; subpopulation (auxotrophy): M
Summary of the method: as §1

[4] = test system: Saccharomyces cerevisiae BY4741 SeMeCo community; assay: z-score of subpopulation abundance vs DMSO median, subpopulation auxotrophic for U; higher = larger share of this subpopulation than in DMSO controls; conditions: 10 µM; 24 h; SM minimal medium; subpopulation (auxotrophy): U
Summary of the method: as §1

[5] = test system: Saccharomyces cerevisiae BY4741 SeMeCo community; assay: z-score of subpopulation abundance vs DMSO median, subpopulation auxotrophic for H; higher = larger share of this subpopulation than in DMSO controls; conditions: 10 µM; 24 h; SM minimal medium; subpopulation (auxotrophy): H
Summary of the method: as §1

[6] = test system: Saccharomyces cerevisiae BY4741 SeMeCo community; assay: z-score of subpopulation abundance vs DMSO median, subpopulation auxotrophic for LU; higher = larger share of this subpopulation than in DMSO controls; conditions: 10 µM; 24 h; SM minimal medium; subpopulation (auxotrophy): LU
Summary of the method: as §1

[7] = test system: Saccharomyces cerevisiae BY4741 SeMeCo community; assay: z-score of subpopulation abundance vs DMSO median, subpopulation auxotrophic for LM; higher = larger share of this subpopulation than in DMSO controls; conditions: 10 µM; 24 h; SM minimal medium; subpopulation (auxotrophy): LM
Summary of the method: as §1

[8] = test system: Saccharomyces cerevisiae BY4741 SeMeCo community; assay: z-score of subpopulation abundance vs DMSO median, subpopulation auxotrophic for HM; higher = larger share of this subpopulation than in DMSO controls; conditions: 10 µM; 24 h; SM minimal medium; subpopulation (auxotrophy): HM
Summary of the method: as §1

[9] = test system: Saccharomyces cerevisiae BY4741 SeMeCo community; assay: z-score of subpopulation abundance vs DMSO median, subpopulation auxotrophic for HU; higher = larger share of this subpopulation than in DMSO controls; conditions: 10 µM; 24 h; SM minimal medium; subpopulation (auxotrophy): HU
Summary of the method: as §1

[10] = test system: Saccharomyces cerevisiae BY4741 SeMeCo community; assay: z-score of subpopulation abundance vs DMSO median, subpopulation auxotrophic for UM; higher = larger share of this subpopulation than in DMSO controls; conditions: 10 µM; 24 h; SM minimal medium; subpopulation (auxotrophy): UM
Summary of the method: as §1

[11] = test system: Saccharomyces cerevisiae BY4741 SeMeCo community; assay: z-score of subpopulation abundance vs DMSO median, subpopulation auxotrophic for HLU; higher = larger share of this subpopulation than in DMSO controls; conditions: 10 µM; 24 h; SM minimal medium; subpopulation (auxotrophy): HLU
Summary of the method: as §1

[12] = test system: Saccharomyces cerevisiae BY4741 SeMeCo community; assay: z-score of subpopulation abundance vs DMSO median, subpopulation auxotrophic for HUM; higher = larger share of this subpopulation than in DMSO controls; conditions: 10 µM; 24 h; SM minimal medium; subpopulation (auxotrophy): HUM
Summary of the method: as §1

[13] = test system: Saccharomyces cerevisiae BY4741 SeMeCo community; assay: z-score of subpopulation abundance vs DMSO median, subpopulation auxotrophic for HLUM; higher = larger share of this subpopulation than in DMSO controls; conditions: 10 µM; 24 h; SM minimal medium; subpopulation (auxotrophy): HLUM
Summary of the method: as §1

[14] = test system: Saccharomyces cerevisiae BY4741 SeMeCo community; assay: z-score of subpopulation abundance vs DMSO median, subpopulation auxotrophic for L; higher = larger share of this subpopulation than in DMSO controls; conditions: 10 µM; 24 h; SM minimal medium; subpopulation (auxotrophy): L
Summary of the method: as §1

[15] = test system: Saccharomyces cerevisiae BY4741 SeMeCo community; assay: z-score of subpopulation abundance vs DMSO median, subpopulation auxotrophic for HL; higher = larger share of this subpopulation than in DMSO controls; conditions: 10 µM; 24 h; SM minimal medium; subpopulation (auxotrophy): HL
Summary of the method: as §1

[16] = test system: Saccharomyces cerevisiae BY4741 SeMeCo community; assay: z-score of subpopulation abundance vs DMSO median, subpopulation auxotrophic for HLM; higher = larger share of this subpopulation than in DMSO controls; conditions: 10 µM; 24 h; SM minimal medium; subpopulation (auxotrophy): HLM
Summary of the method: as §1

[17] = test system: Saccharomyces cerevisiae BY4741 SeMeCo community; assay: z-score of subpopulation abundance vs DMSO median, subpopulation auxotrophic for LUM; higher = larger share of this subpopulation than in DMSO controls; conditions: 10 µM; 24 h; SM minimal medium; subpopulation (auxotrophy): LUM
Summary of the method: as §1

Structure (SMILES)	mean cell size [1]	z-score of prototroph abundance [2]	z-score of subpopulation abundance [3]	z-score of subpopulation abundance [4]	z-score of subpopulation abundance [5]	z-score of subpopulation abundance [6]	z-score of subpopulation abundance [7]	z-score of subpopulation abundance [8]	z-score of subpopulation abundance [9]	z-score of subpopulation abundance [10]	z-score of subpopulation abundance [11]	z-score of subpopulation abundance [12]	z-score of subpopulation abundance [13]	z-score of subpopulation abundance [14]	z-score of subpopulation abundance [15]	z-score of subpopulation abundance [16]	z-score of subpopulation abundance [17]
C[C@@H](O)[C@H]1C(=O)N2C(C(=O)OCOC(=O)C(C)(C)C)=C(SC3CN(C4=NCCS4)C3)[C@H](C)[C@H]12 [Tebipenem Pivoxil]	12.4 ± 0.16	0.66	-0.17	0.02	-0.29	-0.6	0.18	-0.9	-0.03	-0.27	-0.99	-0.67	-0.74				
CCOC(=O)C1=C(COCCN)NC(C)=C(C(=O)OC)C1c1ccccc1Cl (stereo not drawn) [Amlodipine]	13 ± 0.37	2.13	3.04	-7	3.95		8.35	4.86	-7.36	-8.26	-3.87	-6.23	-1.8	4.02	5.86	9.49	-4.72
O=C1CN2Cc3c(ccc(Cl)c3Cl)N=C2N1 [Anagrelide HCl]	12.3 ± 0.29		-0.78		-0.25	-0.64	-0.53	-0.37	0.3	0.39	0.58	0.14	0.12		0.5		-0.58
CCCOc1ccc2[nH]c(NC(=O)OC)nc2c1 [Oxibendazole]	12.26 ± 0.1		0.43	0.5		1.03		0.95	0.92		0.8		0.11		0.7	0.16	0.95
